Test [1] concerns XIP peptide (Xip251-270) binding. Kind of test: small-molecule binders of XIP peptide, primary screen, biochemical, small-molecule microarray, fluorescence 635/667 nm, 0.1 µg/mL protein (AID 1182). Particulars: fluorescent protein binding, 635 nm, higher = more signal, called active from +8 up or from −8 down.
Another test deals with XIP peptide (Xip251-270). Kind of test: small-molecule binders of XIP peptide, primary screen, biochemical, small-molecule microarray, fluorescence 635/667 nm, 0.5 µg/mL protein (AID 1183). Particulars: small-molecule microarray binding, fluorescence 635 nm; higher = more signal.
A short description of test [2]: Plasmodium falciparum growth inhibition, primary screen, strain 3D7, DAPI fluorescence, 100 nL (AID 1184).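 Note: parasites grown inside human red blood cells in medium with human serum.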 Particulars: P. falciparum 3D7 growth, 3 d, higher = more signal.
For test [3], the target named is Homeobox protein Hox-A13 (Mus musculus) (UniProt Q62424). The experiment in a line: inhibitors of HoxA13-DNA binding, primary screen, biochemical, fluorescence polarization, labeled oligonucleotide (AID 1185). Particulars: 15 min, higher = more signal, called active from +8 up or from −8 down. Background: In fluorescence polarisation assays a small probe gives low polarisation when free and higher when bound to something large.

The nature of test [4]: inhibitors of hydroxyurea-induced Chk1 phosphorylation, primary screen, imaging, HeLa, phospho-Chk1 antibody, percent positive cells (AID 1186). Particulars: hydroxyurea-induced phospho-Chk1 immunofluorescence imaging, higher = more signal.
Test [5] in a line: inhibitors of hydroxyurea-induced Chk1 phosphorylation, primary screen, imaging, HeLa, phospho-Chk1 nuclear intensity (AID 1187). Particulars: hydroxyurea-induced phospho-Chk1 immunofluorescence imaging, higher = more signal.

Our source for the composite z-score and z-score values is PubChem BioAssay.

Each structure is given as a SMILES string. Calls of active or inactive are those of the source. Unless noted, the rule behind the calls is not given here.

Homeobox protein Hox-A13 (Mus musculus), sequence (Q62424 whole entry, looked up): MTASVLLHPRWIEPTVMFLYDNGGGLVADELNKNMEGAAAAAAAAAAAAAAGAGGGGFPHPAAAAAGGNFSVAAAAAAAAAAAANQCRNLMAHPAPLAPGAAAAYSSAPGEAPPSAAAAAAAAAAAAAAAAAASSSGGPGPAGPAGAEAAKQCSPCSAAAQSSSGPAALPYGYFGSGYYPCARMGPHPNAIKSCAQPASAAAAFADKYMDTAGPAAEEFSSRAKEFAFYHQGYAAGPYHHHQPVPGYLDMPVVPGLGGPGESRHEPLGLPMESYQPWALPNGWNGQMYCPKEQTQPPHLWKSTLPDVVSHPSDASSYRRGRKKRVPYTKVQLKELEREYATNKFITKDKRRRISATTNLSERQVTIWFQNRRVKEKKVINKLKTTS

As for `CC(=O)NCCCC[C@@H]1NC(=O)[C@@H]2C[C@H](C(=O)NCCCCN(C)C)[C@H](c3cccc(OCCO)c3)N2C1=O`, the composite z-score was 0.172 (inactive) in test [1] and 0.237 with XIP peptide (Xip251-270). Moreover, the z-score in test [2] is -0.363; in test [3], -1.75 (inactive); in test [4], -0.281 (inactive); in test [5], -0.0329 (inactive).

Consider `CN(C)CCCCCCNC(=O)[C@@H]1C[C@@H]2C(=O)N[C@@H](CCCCN)C(=O)N2[C@@H]1c1cccc(OCCO)c1`, for which the composite z-score in test [1] is 3.64 (inactive); in the test on XIP peptide (Xip251-270) it was 0.944. Further, the z-score was 0.0037 in test [2], -1.47 (inactive) in test [3], -1.14 (inactive) in test [4] and -0.785 (inactive) in test [5].

Consider `COC(=O)c1c(CC[C@@H](CO)NC(=O)N[C@H](Cn2cc(Cc3ccccc3)nn2)C(C)C)oc(C(C)=O)c1C(=O)OC`, for which the composite z-score in test [1] was 0.369 (inactive); with XIP peptide (Xip251-270), -0.0446. Further, the z-score in test [2] was -1.99; in test [3], -0.701 (inactive); in test [4] it was 1.02 (inactive); in test [5], 1.38 (inactive).

Regarding `CN1C(=O)C2C=CC(C(O)c3ccccc3)N(Nc3ccccc3)C2C1=O` (stereo not given), the composite z-score was 0.599 (inactive) in test [1] and 0.357 in the test on XIP peptide (Xip251-270). The z-score in test [2] was -0.206; in test [3], -2.83 (inactive); in test [4], 0.861 (inactive); in test [5], 0.163 (inactive).

With `C[N+](C)(C)CCCC[C@@H]1NC(=O)[C@@H]2C[C@H](C(=O)NCCCCCN)[C@H](c3cccc(OCCO)c3)N2C1=O`, the composite z-score is -0.442 (inactive) in test [1] and 0.572 in the test on XIP peptide (Xip251-270). Also, the z-score in test [2] was 0.137; in test [3], -3.6 (inactive); in test [4], -0.86 (inactive); in test [5], -0.231 (inactive).

As for `Cc1ccc(S[C@]2(C(=O)NCC(F)(F)F)CC(=O)N(C(C)C)[C@@H]2c2ccc(CO)cc2I)cc1`, the composite z-score in test [1] was -0.268 (inactive); with XIP peptide (Xip251-270) it was -0.467. The z-score in test [2] was -0.181; in test [3], -2.7 (inactive); in test [4] it was 0.295 (inactive); in test [5] it was 0.84 (inactive).

As for `[N-]=[N+]=NCc1ccccc1[C@@H]1OC(c2ccc(OCCCO)cc2)=N[C@]1(CCS(=O)(=O)c1ccccc1)C(=O)NCCN1CCOCC1`, the composite z-score is 1.16 (inactive) in test [1] and 0.853 with XIP peptide (Xip251-270). In addition, the z-score was -2.19 in test [2], -2.41 (inactive) in test [3], 0.0054 (inactive) in test [4] and -0.373 (inactive) in test [5].

Turning to `COc1cc2c(cc1OC)CN(C(=O)[C@H]1[C@@H]3C(=O)O[C@@H](c4ccccc4)[C@@H](c4ccccc4)N3[C@@H](c3ccc(O)cc3)[C@]13C(=O)Nc1ccc(C#CC4=CCCCC4)cc13)CC2`, the composite z-score in test [1] was 0.546 (inactive); in the test on XIP peptide (Xip251-270) it was 0.795. The z-score in test [2] is -2.08; in test [3] it was 1.4 (inactive); in test [4], 0.138 (inactive); in test [5], 0.352 (inactive).

For `COC(=O)[C@@]1(Cc2ccc(F)cc2)[C@H]2c3cc(C(=O)N(C)C)n(Cc4ccc(S(C)(=O)=O)cc4)c3C[C@H]2CN1C(=O)c1ccccc1`, the values for the composite z-score (in test [1]; with XIP peptide (Xip251-270)) were 1.46 (inactive) and 0.788, respectively. The z-score in test [2] is -0.589; in test [3] it was -4.58 (inactive); in test [4] it was 0.144 (inactive); in test [5], 0.0541 (inactive).

`C=CCNC(=O)[C@H]1[C@@H]2C(=O)O[C@@H](c3ccccc3)[C@@H](c3ccccc3)N2[C@@H](c2ccc(O)cc2)[C@]12C(=O)N(C(=O)OCCOC)c1ccc(C#CCNC(N)=O)cc12`: the composite z-score in test [1] is 0.17 (inactive); with XIP peptide (Xip251-270) it was 0.53. In addition, the z-score in test [2] was 2.38; in test [3] it was -3.07 (inactive); in test [4] it was -0.237 (inactive); in test [5] it was -0.625 (inactive).

`COC(=O)[C@@]1(Cc2ccc(F)cc2)[C@@H]2[C@@H](CC(=O)[C@H]2CC(=O)C(=O)N(C)C)CN1C(=O)c1ccccc1`: the composite z-score in test [1] is 0.502 (inactive); in the test with XIP peptide (Xip251-270) it was 0.588. Also, the z-score in test [2] was -1.11; in test [3], -3.94 (inactive); in test [4], 0.0598 (inactive); in test [5], 0.186 (inactive).

For the compound `CC1(C)[C@@H]2CC(C(O)C3C=CC4C(=O)N(c5ccccc5)C(=O)C4N3Nc3ccccc3)=C[C@H]1C2` (stereo not given in full), the composite z-score in test [1] was 0.386 (inactive); in the test on XIP peptide (Xip251-270) it was 0.576. Further, the z-score in test [2] is -0.0796; in test [3], -3.65 (inactive); in test [4], -0.583 (inactive); in test [5] it was -0.715 (inactive).

`O=C1NC(=O)C2C1C=CC(C(O)c1cccc3ccccc13)N2Nc1ccccn1` (stereo not given): the composite z-score in test [1] was -0.219 (inactive); in the test with XIP peptide (Xip251-270), 0.395. Also, the z-score in test [2] is 0.181; in test [3] it was -1.71 (inactive); in test [4], -0.146 (inactive); in test [5] it was -0.382 (inactive).

In the case of `CCOC(=O)[C@H]1C/C=C/C[C@H](C(=O)OCC)C(=O)O[C@H]2[C@@H](OC)O[C@H](CO)[C@@H](OC(=O)Nc3ccc(C#N)cc3)[C@@H]2OC1=O`, the results for the composite z-score (in test [1]; in the test with XIP peptide (Xip251-270)) were 1.09 (inactive) and 0.84, respectively. Besides, the z-score in test [2] was -2.07; in test [3], -1.69 (inactive); in test [4] it was -0.892 (inactive); in test [5], -1.88 (inactive).

Regarding `C#CCN(Cc1ccccc1Br)C(/C=C/c1ccccc1)CO` (stereo not given), the composite z-score in test [1] is 1.09 (inactive); with XIP peptide (Xip251-270), -0.318. The z-score is -1.02 in test [2], -6.39 (inactive) in test [3], -0.348 (inactive) in test [4] and -0.323 (inactive) in test [5].
